# F508del corr – correctors of CFTR F508del function in bronchial epithelial cells. CFBE cells, YFP halide quenching; stimulated with forskolin plus potentiator P3; % fluorescence drop versus neutral controls. activity (quench increase), % at 7.58 µM. 350,000 tested, 0.36% active;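 active = mean added fluorescence quench of at least 8% versus neutral control, with both replicates also reaching 8%; inconclusive = only one of the mean or replicate conditions met; inactive = mean below 8% and not both replicates reaching 8%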;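 also: cells transiently co-express mutant CFTR-F508del with the halide-sensitive YFP; corrector assay measuring rescue of mutant channel to the surface after 24 h compound exposure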
# LGR2 inh – Drosophila LGR2 receptor signaling inhibition | 380,000 tested, 0.35% active | inhibition, % at 9.99 µM | HEK293 LGR2, CRE-luciferase, bursicon-stimulated, 4 h;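 active = drop in luminescence signal, shown as inhibition above about 50% in the replicate tests, limit read from the data, passing the limit was not always enough; inconclusive = probably only some replicates passing the limit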;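 also: agonist challenge used bursicon conditioned medium at about half maximal strength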
# EWS-Fli inh – blocks EWS/Fli oncoprotein-driven transcription; A673 NR0B1-luciferase reporter, viability-normalised; inhibition, % at 12.6 µM; 350,000 tested, 0.67% active;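 active = mean inhibition of at least 50% after viability correction, with every replicate also passing that limit; inconclusive = mean reaches 50% but only one of two replicates passes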;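 also: firefly luciferase signal divided by Alamar Blue viability fluorescence both relative to DMSO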
# PAX8 reporter – lowers PAX8-driven luciferase in RMG-I cells. RMG-I TPO-luciferase reporter, SteadyGlo, 24 h. inhibition, % at 12.6 µM. 360,000 tested, 1.2% active. AID 652154;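 active = mean replicate inhibition at least 60% with every replicate also reaching 60%; inconclusive = only one of the two criteria is met; inactive = mean below 60% and not all replicates reaching 60%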;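 also: luciferase light reporting Pax8 driven TPO promoter activity; plate controls were median of neutral control wells for no effect and mitoxantrone controls for full effect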
# Active calls of the source: *; ? = inconclusive; / = no result shown. An excerpt weighted towards active compounds, which were near 1.8% of everything screened.
SMILES,F508del corr,LGR2 inh,EWS-Fli inh,PAX8 reporter
CO[C@@H]1CN(C)C(=O)c2ccc(NC(=O)C3CC3)cc2OC[C@@H](C)N(Cc2cc(F)ccc2F)C[C@@H]1C,0,1,-3,/
C[C@@H]1CCCCO[C@H](CN(C)Cc2ccc(C(F)(F)F)cc2)[C@@H](C)CN([C@H](C)CO)C(=O)c2cc(NC(=O)Nc3ccccc3)ccc2O1,4,8,8,20
O=C(/C=C/c1cccc(F)c1)OCC(=O)N1CCCc2ccccc21,-2,6,-3,-9
c1ccc(CN(Cc2ccccc2)Cc2nnc(-c3cc4ccccc4[nH]3)s2)cc1,2,3,7,15
COC(=O)C[C@@H]1CC[C@@H](NC(=O)Nc2cc(F)ccc2F)[C@@H](CO)O1,-4,9,-5,20
c1ccc(-c2cn3nc4c(nc3n2)CCCC4)cc1,/,68*,/,/
COc1ccc(-c2cnc3c(NC=O)cc(-c4ccccc4)cn23)cc1OC,13*,-37,46,33
CN1/C(=C\C=O)C(C)(C)c2ccccc21,0,-5,4,15
c1ccc(-c2csc(NC3=NCCCCC3)n2)cc1,11*,-11,-5,-20
O=C1NC(Cc2ccc(O)cc2)c2nc3ccc(Br)cc3c(=O)n2-c2cc3ccccc3cc21 (configuration not stated),8.2*,7,27,?
N#Cc1ccc(-c2ccc3c(c2)[C@H]2[C@H](CCN2S(=O)(=O)c2ccccc2F)[C@@H](CO)N3)cc1,15*,0,42,24
CCCCC1Cc2[nH]c(=S)[nH]c(=O)c2C(c2ccc3ccccc3c2)O1 (configuration not stated),-1,-11,5,9
CS(=O)(=O)c1ncc(Cl)c(C(=O)Nc2ccc(OC(F)F)cc2)n1,/,4,/,/
CC=Cc1ccc2n(c1=O)C[C@H]1[C@H](CO)[C@@H](C(=O)N[C@@H](C)c3ccccc3)N(C)[C@@H]21 (mixture of isomers),0,-6,-8,3
CS(=O)(=O)c1ccc(NC(=O)c2ccccc2-n2cnnn2)cc1,2,-4,4,2
O=CNc1cc(-c2ccccc2Oc2ccccc2)cn2c(-c3ccc(F)cc3)cnc12,-1,-12,13,49
CN1/C(=C\C=C2/SC(=S)N(CC(=O)O)C2=O)C(C)(C)c2ccccc21,16*,16,-64,23
O=C(Nc1ccc(Cl)cc1)/C(=C/c1cccc(O)c1)c1nc2ccccc2s1,-5,86*,30,98*
Cc1nc(SCC(=O)N(C)C2CCS(=O)(=O)C2)c2ccccc2n1 (configuration not stated),0,9,-4,48
O=C1CCC(=O)N1CC1CC2CCC1C2 (configuration not stated),0,12,63*,-1
Cc1ccc(S(=O)(=O)N(C)C[C@@H]2OCCCC[C@H](C)Oc3ccc(NS(=O)(=O)c4ccccc4)cc3C(=O)N([C@H](C)CO)C[C@@H]2C)cc1,0,35,2,64*
O=C(NCc1cccnc1)c1cc(C2CCCCN2C(=O)CCCc2ccccc2)on1 (configuration not stated),12*,13,-3,13
COc1ccc(-c2cnc3c(NC=O)cc(-c4ccc(F)cc4)cn23)cc1OC,1,-26,34,69*
COc1ccc(N2C(=O)CSC23C(=O)N2CCCc4cccc3c42)cc1 (configuration not stated),/,/,/,6
Cn1nnnc1Sc1ncnc2scc(-c3ccc4c(c3)OCO4)c12,-7,?,7,101*
SMILES,F508del corr,LGR2 inh,EWS-Fli inh,PAX8 reporter
C[C@H]1CN([C@@H](C)CO)C(=O)c2cc(NC(=O)Nc3cccc4ccccc34)ccc2O[C@@H]1CN(C)Cc1ccc(Oc2ccccc2)cc1,-1,-7,8,/
Cc1noc(C)c1S(=O)(=O)Nc1ccc2c(c1)C(=O)N([C@H](C)CO)C[C@H](C)[C@H](CN(C)Cc1ccc(C(F)(F)F)cc1)OCCCC[C@H](C)O2,0,-30,/,74*
Cn1nc(C(=O)NCc2ccc(F)cc2)c2c1-c1ccccc1S(=O)(=O)C2,0,-1,-4,18
O=[N+]([O-])c1ccc(O)c(-c2cc(C(F)(F)F)nc(-c3ccccc3)n2)c1,1,-13,37,107*
O=C(C[n+]1cc(-c2ccc(Cl)c(Cl)c2)n2c1CCC2)N1c2ccccc2Sc2ccccc21,/,-4,/,40
C[C@@H]1CCCCO[C@@H](CN(C)Cc2ccccc2)[C@@H](C)CN([C@@H](C)CO)C(=O)c2cc(NS(C)(=O)=O)ccc2O1,2,4,3,10
COc1ccc(CNC(=O)c2cc3c(c(-c4cccc(-c5cccc(C#N)c5)c4)n2)[C@@H](CCO)N([S@](=O)C(C)(C)C)C3)cc1,3,-5,10,15
CCOC(=O)c1c(NC(=S)N2CCOCC2)sc2c1CCN(C(=O)OCC)C2,-32,63*,14,27
O=C(CSc1nc2nn(-c3ccccc3)c(=O)c-2c2n1CCCCC2)Nc1ccc(OC(F)F)cc1,8.1*,-4,9,12
Cc1nn(-c2ccccc2)c(Cl)c1CN(C(=O)CCl)c1ccc(Cl)cc1,/,0,/,100*

# Screening data (PubChem BioAssay)
